Values joined by “and” are separate entries in the source; they are usually repeats but may differ in a detail not shown here. Equal entries are not always repeated. Records with an inconclusive call do not appear. The source holds several records for some structures; these can differ, active in one and inactive in another. Active and inactive are the calls of the source. How the source made its calls, unless noted: active means hit-call score of the fitted dose curve at least 0.9, where 1 is the maximum; inactive means score below 0.9.
Legend:
[1] = read-out: Thyroid Hormone Responsive (THRSP), THRSP (gene 7069); assay: LTEA_HepaRG_THRSP: Life Technologies and Expression Analysis (LTEA) Assay for Thyroid Hormone Responsive (THRSP) using HepaRG (AID 2283536); details: mRNA level, 48 h; actives raise or lower the signal
How it was run: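 THRSP transcript quantified by Fluidigm qRT-PCR against three housekeeping genes after 48 h chemical exposure of HepaRG cells in serum-free induction medium; eight-point half-log series, top 100 uM, 0.5% DMSO vehicle, duplicate wells.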

[2] = read-out: Cellular tumor antigen p53 (Homo sapiens) (UniProt P04637); assay: LTEA_HepaRG_TP53: Life Technologies and Expression Analysis (LTEA) Assay for Tumor Protein P53 (TP53) using HepaRG (AID 2283537); details: mRNA level, 48 h; actives raise or lower the signal
How it was run: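 Read-out is TP53 transcript level by microfluidic qRT-PCR, normalised to three housekeeping genes and fitted bidirectionally against DMSO. Human HepaRG cells received compounds for 48 h, highest concentration 100 uM.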

[3] = read-out: UDP glucuronosyltransferase (UGT1A1), UGT1A1 (gene 54658); assay: LTEA_HepaRG_UGT1A1: Life Technologies and Expression Analysis (LTEA) Assay for UDP glucuronosyltransferase (UGT1A1) using HepaRG (AID 2283538); details: mRNA level, 48 h; actives raise or lower the signal
How it was run: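 Cells are plated, cultured 48 h, switched to serum-free induction medium, then dosed 48 h at eight concentrations (max 100 uM, 0.5% DMSO). RNA is isolated and UGT1A1 expression measured by qRT-PCR; changes versus DMSO are fitted in both directions.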

[4] = read-out: UDP glucuronosyltransferase (UGT1A6), UGT1A6 (gene 54578); assay: LTEA_HepaRG_UGT1A6: Life Technologies and Expression Analysis (LTEA) Assay for UDP glucuronosyltransferase (UGT1A6) using HepaRG (AID 2283539); details: mRNA level, 48 h; actives raise or lower the signal
How it was run: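 qRT-PCR readout of UGT1A6 mRNA (normalized to ACTB/GAPDH/POLR2A) in differentiated HepaRG cells after 48 h chemical exposure; 8 concentrations, top 100 uM, half-log steps, 0.5% DMSO. Bidirectional curve fit relative to DMSO baseline.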

[5] = read-out: X-box binding protein 1 (XBP1), XBP1 (gene 7494); assay: LTEA_HepaRG_XBP1: Life Technologies and Expression Analysis (LTEA) Assay for X-box binding protein 1 (XBP1) using HepaRG (AID 2283540); details: mRNA level, 48 h; actives raise or lower the signal
How it was run: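 HepaRG, 48 h exposure, 8-pt half-log CRC top 100 uM, 0.5% DMSO vehicle, duplicates. Readout: TaqMan qRT-PCR of XBP1 mRNA, housekeeping-normalised (ACTB/GAPDH/POLR2A); bidirectional fit vs DMSO baseline.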

[6] = LTEA_HepaRG_LDH_cytotoxicity: Cytotoxicity Assessment in the Life Technologies and Expression Analysis (LTEA) Assay (AID 2283563; active means hit-call score of the fitted dose curve at least 0.9, where 1 is the maximum;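 on AC50: LDH activity released into spent culture medium as a marker of cell death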)
How it was run: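 HepaRG (human liver line), 48 h exposure, 8-pt half-log series from 100 uM, 0.5% DMSO vehicle, duplicates. Read-out: LDH in spent medium. Positive-direction fit vs DMSO baseline.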

[7] = TOX21_p53_BLA_p2_viability: Viability Assessment in the Tox21 HCT-116 p53 Agonism Beta-lactamase Assay, Phase 2 (AID 2283591; active means hit-call score of the fitted dose curve at least 0.9, where 1 is the maximum;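 further: actives lower the ATP signal meaning cytotoxicity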)
How it was run: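 Cytotoxicity readout: CellTiter-Glo ATP luminescence, 30 min at room temperature, after the beta-lactamase read. Cells were HCT116 exposed 16 h at 37C to compounds pin-transferred at 217-fold dilution from DMSO stocks.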

[8] = target: Cellular tumor antigen p53 (Homo sapiens) (UniProt P04637); assay: TOX21_p53_BLA_p2_ratio: Tox21 HCT-116 p53 Agonism Beta-lactamase Assay, Ratio, Phase 2 (AID 2283592; active means hit-call score of the fitted dose curve at least 0.9, where 1 is the maximum)
How it was run: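 Readout: blue/green (460/530 nm) FRET emission ratio after 2 h CCF4-AM loading at room temperature, excitation 405 nm. HCT116 p53 bla cells, 16 h compound exposure at 37C, 5% CO2; agonist direction fitted against DMSO baseline.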

[9] = TOX21_p53_BLA_p3_viability: Viability Assessment in the Tox21 HCT-116 p53 Agonism Beta-lactamase Assay, Phase 3 (AID 2283593; active means hit-call score of the fitted dose curve at least 0.9, where 1 is the maximum;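 further: cells exposed to compound for 16 h before reading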)
How it was run: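 Cellular ATP was quantified by CellTiter-Glo luminescence, read after 30 min at room temperature. Beforehand, HCT116 cells (4000/well) received compound 5 h post-seeding, 217-fold diluted from DMSO, then incubated 16 h at 37C.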

[10] = ATG_XTT_Cytotoxicity: Cytotoxicity Assessment in the Attagene TRANS-FACTORIAL HepG2 Assay (AID 2283584; active means hit-call score of the fitted dose curve at least 0.9, where 1 is the maximum)
How it was run: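 XTT readout of cell number in transfected HepG2 cells, 24 h post-dosing; DMSO serves as negative control and baseline, with activity taken as loss of viability signal.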

Measured: AC50

Sequence of Cellular tumor antigen p53 (Homo sapiens) (P04637 whole entry, looked up): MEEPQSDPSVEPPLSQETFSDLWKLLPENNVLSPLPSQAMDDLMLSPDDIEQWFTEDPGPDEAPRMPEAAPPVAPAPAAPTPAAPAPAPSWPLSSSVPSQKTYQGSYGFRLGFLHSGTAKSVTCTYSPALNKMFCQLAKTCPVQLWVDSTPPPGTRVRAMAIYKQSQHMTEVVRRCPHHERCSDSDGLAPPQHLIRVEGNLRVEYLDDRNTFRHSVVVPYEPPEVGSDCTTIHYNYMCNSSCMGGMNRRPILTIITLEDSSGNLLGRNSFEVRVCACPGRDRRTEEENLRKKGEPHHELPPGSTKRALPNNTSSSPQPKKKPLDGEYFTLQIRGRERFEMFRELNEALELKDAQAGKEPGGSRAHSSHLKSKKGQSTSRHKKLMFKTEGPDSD

c1ccc(-c2ccccc2)cc1
not listed: [10]
inactive: all other assays above

COS(=O)(=O)OC
not listed: [10]
inactive: all other assays above

Sc1ccccc1
inactive: [10]

C=CC(N)=O
not listed: [10]
inactive: all other assays above

Oc1ccc(Cl)cc1Cl
not listed: [10]
inactive: all other assays above

OCC(O)CO
inactive: [10] | [7] | [8] | [9]

CCOC(=O)C(O)(c1ccc(Cl)cc1)c1ccc(Cl)cc1
active: [3] 67.4 µM | [7] 67.1 µM and 17.8 µM | [8] 63.8 µM and 32.9 µM | [9] 22 µM
inactive: [1] | [2] | [4] | [5] | [6] | [10] | [9]

Cc1cccc([N+](=O)[O-])c1
inactive: all assays above

CCNc1nc(NC(C)C)nc(SC)n1
inactive: [1] | [4] | [5] | [6]

Cc1cc2c3c(c1)C(c1ccccc1)=N[C@@H](NC(=O)c1ccncc1)C(=O)N3CC2
active: [1] 22.7 µM | [2] 50 µM | [3] 4.99 µM
inactive: [4] | [5] | [6] | [8]

Cc1ccccc1CO[C@@H]1C[C@@]2(C(C)C)CC[C@]1(C)O2
active: [1] 71.7 µM | [3] 14.9 µM
inactive: [4] | [5] | [6]

CCC(C)c1cc([N+](=O)[O-])cc([N+](=O)[O-])c1O (centres undefined)
active: [1] 1.98 µM | [2] 1.55 µM | [3] 1.83 µM | [4] 4.17 µM | [6] 3.73 µM | [8] 4.16 µM
inactive: [5] | [10] | [9]

Cc1ccc(O)c(C)c1
not listed: [10]
inactive: all other assays above

O=C(N[C@H]1CN2CCC1CC2)c1cc2ccoc2cn1
not listed: [10]
inactive: all other assays above

CC1=C2C[C@H]3[C@@H](CC=C4C[C@@H](O)CC[C@@]43C)[C@@H]2CC[C@]12O[C@@H]1C[C@H](C)CN[C@H]1[C@H]2C
active: [5] 25 µM
not listed: [8]
inactive: all other assays above

C=CC(=O)NCNC(=O)C=C
not listed: [8]
inactive: all other assays above

CCC(C)(CC)c1cc(NC(=O)c2c(OC)cccc2OC)on1
active: [1] 41.2 µM | [3] 2.8 µM
inactive: [4] | [5] | [6]

O=C(NC(=O)c1cc(F)c(F)cc1Cl)Nc1cc(F)ccc1N1CCC(C(=O)O)CC1
not listed: [10]
inactive: all other assays above

O=C(O)C(F)(F)C(F)(F)C(F)(F)C(F)(F)C(F)(F)F
not listed: [7] | [9] | [10]
inactive: all other assays above
